Results taken from the supplement of paper PMC6555819.

Key:
Assay in all cases: PBM binding z-score (relative to random genomic background probes); higher = stronger binding; sequences stand for … in GC…GCGATTGACAGCGTAGAATGAAGG
[1] = tested on: RARb homodimer (NR concentration 270 nM)
How it was run: (§1)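 On custom Agilent 4×180K arrays, double-stranded probes with 34-nt variable regions carried direct-repeat seeds, single-nucleotide variants, half-site ablations or random human genomic background. Ligand-free nuclear receptor dimers were applied for 1 h, and binding was read with antibodies against each partner (one per run). Binding z-scores come from regression-normalized fluorescence, with the random background probes as reference.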

[2] = tested on: RARg:RXRa (NR concentration 270 nM, RXRa partner concentration 90 nM)
How it was run: as §1

[3] = tested on: RARg homodimer (NR concentration 270 nM)
How it was run: as §1

[4] = tested on: RXRa DBDmut IVT, anti-RXR (DBD mutation: RXRa K156A/R161A, NR concentration 90 nM)
How it was run: as §1

[5] = tested on: RXRa homodimer (NR concentration 180 nM)
How it was run: as §1

[6] = tested on: THRa:RXRa (NR concentration 90 nM, RXRa partner concentration 90 nM)
How it was run: as §1

[7] = tested on: THRa homodimer (NR concentration 90 nM)
How it was run: as §1

[8] = tested on: VDR:RXRa (NR concentration 270 nM, RXRa partner concentration 90 nM)
How it was run: as §1

[9] = tested on: VDR homodimer (NR concentration 270 nM)
How it was run: as §1

Row | Sequence | PBM binding z-score [1] | PBM binding z-score [2] | PBM binding z-score [3] | PBM binding z-score [4] | PBM binding z-score [5] | PBM binding z-score [6] | PBM binding z-score [7] | PBM binding z-score [8] | PBM binding z-score [9]
1 | TGTTGTAGATCAGCAGGTTAAGAAAGCTGGCCAA | -0.378 | -0.266 | -0.294 | -1.38 | -0.118 | -0.32 | -1.04 | -0.372 | -0.583
2 | TCTGCAAGGTCAGTTGGTCAGCTAACGAGCTGCC | 3.59 | 4.63 | 5.16 | 2.42 | 2.78 | 3.02 | 0.921 | 2.19 | 1.12
3 | CCGACTGGGGCATAAGGTTACCATTAGCCAGCCC | 1.82 | 1.34 | 0.904 | -0.204 | 1.08 | 1.87 | 1.37 | -0.0219 | -0.611
4 | TCTTGTAGATCAATAGAGGTTAACAAAGTGCGCT | 1.38 | 1.11 | 0.826 | 0.564 | 1.68 | 2.62 | -0.415 | 2.2 | 0.462
5 | TCTAGTTGGTCACGGAGGTCACACAGGACGGGTA | 4.25 | 4.69 | 4.9 | 0.898 | 4.86 | 3.75 | 2.62 | 5.94 | 3.06
6 | CCTAGCAGGCCAGGGTCACTAAAGCATTTCGCTT | 2.69 | 2.79 | 2.41 | 0.297 | 2.89 | 2.67 | 0.878 | 2.08 | 0.922
7 | GCTAGCAGGCCATGTGGGTCACTCAATGACGGGC | 1.65 | 0.945 | 1.05 | -0.752 | 0.909 | 0.759 | -0.59 | 0.49 | 0.0438
8 | CCTACTGGGCCAAAAAGGTGATTGATGCCGATAA | 0.483 | 0.0442 | 0.047 | -0.635 | -0.0112 | 0.0456 | -0.353 | -0.0906 | -0.114
9 | ATACCAAGGTGATCGTTAGGTCGTTGATACTAAC | 1.02 | 0.983 | 0.72 | 0.203 | 0.459 | 2.26 | 1.49 | 0.566 | 0.472
10 | AATACAGGGTCACTAGGCCAGACTAGGTACGAAT | 3.25 | 5.28 | 4.68 | 2.72 | 5.35 | 3.44 | 1.22 | 4.22 | 2.17
11 | TCGAGTGGGTTAGGGGCATTCAGAATGGCGTCGA | 1.21 | 0.178 | -0.204 | 0.231 | 0.603 | 1.23 | 0.84 | 1.04 | 1.54
12 | TAGCCTAGGTCAGATCGGGCCAGTATCCGCTATA | 2.26 | 2.39 | 3.37 | -0.366 | 1.35 | 4 | 0.15 | 0.43 | -0.329
13 | CAAACTAGGTCACCGGAAGGTCAAAATCCGCATG | 5.17 | 7.81 | 7.09 | 2.39 | 5.88 | 4.39 | 2.94 | 5.69 | 3.11
14 | ATCTCTAGGTAACAAGTGCAGTGAAAGAGAGGAC | 0.571 | 0.393 | 0.624 | -0.169 | 0.249 | 1.11 | 0.468 | 0.287 | 0.625
15 | ATATGTAGGTTAGCTCGGGTCATTCAGACTAGGC | 2.89 | 2.48 | 2.04 | 0.986 | 3.02 | 4.98 | 2.7 | 3.96 | 2.6
16 | CGTAGCAGGCCAATCTGGGTCACTCAAGGCTTGA | 1.95 | 0.96 | 1.26 | 0.317 | 0.616 | 3.65 | 0.645 | 0.309 | -0.295
17 | AGTCAAAGTTCATCTCGGTAACGTAAGATATGCT | 3.93 | 5.53 | 6.02 | 4.57 | 4.35 | 2.58 | -0.318 | 4.8 | 4.92
18 | TGTCAAAGTTCAAAGGTAACGTAGGTATCCACAC | 4.01 | 6.19 | 6.01 | 4.14 | 7.19 | 3.05 | -0.392 | 5.15 | 3.97
19 | GCTGCTAGGTCAACTGATGGTCAGGTAAAGCTCG | 3.83 | 5.13 | 5.23 | 1.6 | 3 | 3.27 | 1.76 | 1.69 | 0.0826
20 | CCTTACGGGTCACTGACAGGTTATCGCATTTGGA | 3.3 | 5.91 | 4.66 | 1.9 | 5.05 | 3.02 | 0.17 | 3.85 | 0.982
21 | GCTAGTTGGTCACTAAAAGGTCACACACCGGTCG | 5.51 | 5.78 | 5.45 | 0.465 | 5.16 | 3.61 | 1.7 | 4.17 | 2.13
22 | CCTACTGGGACAAAGGTCATTGATTCCAATGCTC | 4.66 | 5.3 | 4.6 | 1.83 | 5.76 | 3.57 | 1.25 | 4.67 | 2.94
23 | GCTCGGAGGACAAGGTGAGAGCTTTGTCCGTAGA | 0.56 | 0.159 | 0.805 | -0.507 | -0.256 | 1.5 | 0.465 | -0.606 | -0.74
24 | TTACCAAGGTGAGCTGAGGGCGTTGATCCAACTC | 0.362 | -0.0631 | -0.0832 | -0.14 | 0.126 | 3.36 | 0.287 | 1.89 | 0.247
25 | TGTCAAAGTTCAAAGGTAAAGTAAGTATCCACAC | 3.74 | 6.33 | 6.06 | 4.16 | 7 | 3.08 | -0.134 | 4.88 | 3.53
26 | AGAATGAGGTTACCAAGGATCAGGGAAACGCTTG | 1.02 | 1.94 | 1.65 | 0.704 | 2.62 | 2.94 | 1.1 | 2.03 | 0.508
